Assay outcomes deposited in PubChem BioAssay by National Center for Advancing Translational Sciences (NCATS).
GLP-1R inv ag – GLP-1 receptor (human) inverse agonism. P43220. HEK293 GLP-1R CRE-luciferase, luminescence, 24 h; GLP-1R form is constitutively active. Potency, µM (doses to about 38.3 µM), usual class: inhibitors. 410,000 tested, 1.6% active. AID 624417; further: nearly all actives have a fitted effect of over 55% in size
Target sequence (P43220 whole entry, looked up): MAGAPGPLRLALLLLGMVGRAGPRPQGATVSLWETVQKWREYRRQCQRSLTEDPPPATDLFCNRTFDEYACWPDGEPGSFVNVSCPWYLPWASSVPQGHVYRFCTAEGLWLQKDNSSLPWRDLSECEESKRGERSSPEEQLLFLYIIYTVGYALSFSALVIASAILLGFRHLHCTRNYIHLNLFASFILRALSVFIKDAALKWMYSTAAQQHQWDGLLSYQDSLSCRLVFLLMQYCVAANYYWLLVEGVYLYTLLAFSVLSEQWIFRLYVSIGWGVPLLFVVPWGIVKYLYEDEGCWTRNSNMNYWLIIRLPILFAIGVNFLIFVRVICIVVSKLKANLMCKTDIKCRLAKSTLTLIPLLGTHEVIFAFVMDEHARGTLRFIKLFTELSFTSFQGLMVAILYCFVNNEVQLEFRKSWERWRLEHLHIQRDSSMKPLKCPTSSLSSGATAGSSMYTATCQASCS
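Stable HEK293 clone (constitutively active GLP-1R + cAMP-response luciferase); 200 cells/uL plated, 12 h pre-culture, compound 24 hr, 37 deg C/5% CO2; detection reagent 12 min RT; luminescence.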
Mito fusion act – blocks mitochondrial division or promotes mitochondrial fusion; S. cerevisiae fusion-defective mutant growth rescue, CellTiterGlo 48 h; Potency, µM (titrated, usually from 46.1 µM), actives largely listed as activators; 320,000 tested, 0.23% active; further: nearly all actives have a fitted effect of over 45% in size
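Luminescent cell viability in 1536-well qHTS format served as the measure of rescued growth in ts fusion-mutant S. cerevisiae cultured on non-fermentable YPEG for 48 hours at 37C.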
GLP1R cytotox – cytotoxic in the GLP-1 receptor inverse agonist counter-screen; HEK293 cAMP-luciferase reporter cells, luminescence, 24 h; Potency, µM (top dose mostly 38.3 µM), most hits filed as inhibitors; 410,000 tested, 0.13% active; AID 624418;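 further: loss of luciferase light is scored as toxicity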
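Step one: seed cells (200 cells/uL, DMEM with 10% Nu serum, 1% pen-strep). Step two: 12-hour incubation at 37 deg C. Step three: pin 23 nL compound, incubate 24 hr. Step four: add luciferase reagent, read luminescence 12 min later.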
GLP1R ag – activates the human GLP-1 receptor | AID 624172 | HEK293 GLP-1R CRE-luciferase, luminescence, 4-6 h; cells express a hypersensitive GLP-1R form | P43220 | 380,000 tested, 0.007% active | Potency, µM (titrated, usually from 45.6 µM), hits mostly activators
BRCA1 expr act – increases BRCA1 expression. 380,000 tested, 1.1% active. Potency, µM (series often up to 46.1 µM), usual class: activators. MCF7-BRCA1-FFLuc reporter, luminescence, 48 h; response scale: scaled: vehicle 0%, 10 µM genistein 100%. AID 624202; further: nearly all actives have a fitted effect of over 80% in size
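MCF7-BRCA1-FFLuc cells, 2000/well in phenol-red-free MEM, attached 2 h then treated 48 h at 37 C. Luciferase luminescence read 15 min after reagent; normalized to genistein maximum activation (10microM) and DMSO, concentration-response fitted.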
Hits are given with their value; [ ] = dose if it differs, or a comment. Hits are enriched below; roughly 2.8% of the tested compounds scored in any of these assays. The call rests on the fitted dose curve; in most records, active means well fitted curve in the direction sought with a large enough effect; inconclusive means small, poorly fitted or top-dose-only effect, or another doubt; inactive means no such curve, though single readings can be large; an effect the other way counts as inactive or inconclusive.

Screening CC(=O)c1ccc(NC(=O)CCc2nnc3ccc(N4CCCC4)nn23)cc1 returned GLP-1R inv ag inactive, Mito fusion act inactive, GLP1R cytotox inactive, GLP1R ag inactive and BRCA1 expr act inactive.
`Cc1ccccc1Oc1nc2ccccc2n2cnnc12` gave GLP-1R inv ag inactive, Mito fusion act inactive, GLP1R cytotox inactive, GLP1R ag inactive and BRCA1 expr act inactive.
Screening CC1(C)CC(NC(=O)C(C)(C)Oc2ccc(Cl)cc2)CC(C)(C)N1 returned GLP-1R inv ag inconclusive, Mito fusion act inactive, GLP1R cytotox inactive, GLP1R ag inactive and BRCA1 expr act inactive.
Screening CCCCOc1ccccc1N1CCN(CCCN2C(=O)C3CCCN3C2=O)CC1 (centres undefined) returned GLP-1R inv ag inactive, Mito fusion act inactive, GLP1R cytotox inactive, GLP1R ag inactive and BRCA1 expr act inactive.
`Cc1ccc(O)c(C(=O)c2cc(C#N)c(=O)n(C(C)c3ccccc3)c2)c1` (centres undefined) gave GLP-1R inv ag inactive[7.66 µM], Mito fusion act inactive, GLP1R cytotox inactive[7.66 µM], GLP1R ag inactive and BRCA1 expr act inactive.
`O=C1CCn2nc(-c3ccc(Cl)cc3)cc2N1` gave GLP-1R inv ag inactive, Mito fusion act inactive, GLP1R cytotox inactive, GLP1R ag inactive and BRCA1 expr act 4µM.
`CCOc1ccc(/C=C/C(=O)Nc2ccccc2C(F)(F)F)cc1` gave GLP-1R inv ag inactive, Mito fusion act inactive, GLP1R cytotox inactive, GLP1R ag inactive and BRCA1 expr act inactive.
COc1ccc(C(=O)N2CCc3ccccc32)cc1 was read as GLP-1R inv ag inactive, Mito fusion act inactive, GLP1R cytotox inactive, GLP1R ag inactive and BRCA1 expr act 11µM.
For Cc1ccc(C(=O)/C=C/c2cn(CC(O)CN3CCc4ccccc43)c3ccccc23)cc1 (centres undefined) the results were GLP-1R inv ag inconclusive and GLP1R cytotox inactive.
`C=CC[C@@H](CC(=O)N(CCO)Cc1ccccc1)C(=O)NCCOC(=O)[C@H](CC=C)CC(=O)OC(C)(C)C` gave GLP-1R inv ag inactive, GLP1R cytotox inactive, GLP1R ag inactive and BRCA1 expr act inactive.
For O=C(COC(=O)/C=C/c1cccc(Cl)c1)NC1CC1 the results were GLP-1R inv ag inactive, Mito fusion act inactive, GLP1R cytotox inactive, GLP1R ag inactive and BRCA1 expr act inactive.
For Cc1ccc(C)c(N2CCN(CCCNC(=O)Cn3cccc3C(=O)c3ccccc3C)CC2)c1 the results were GLP-1R inv ag inconclusive, Mito fusion act inactive, GLP1R cytotox 10µM, GLP1R ag inactive and BRCA1 expr act inactive.
Screening c1ccc(Nc2nc(N3CCCC3)nc(N3CCCC3)n2)cc1 returned GLP-1R inv ag inconclusive, Mito fusion act inactive, GLP1R cytotox inactive, GLP1R ag inactive and BRCA1 expr act inactive.
Brc1ccc(-c2cn3cccnc3n2)cc1 was read as GLP-1R inv ag inactive, Mito fusion act inactive, GLP1R cytotox inactive, GLP1R ag inactive and BRCA1 expr act 3.5µM.
Screening CC(=O)NC(Cc1c[nH]c2ccccc12)C(=O)OCC(=O)Nc1ccc2c(c1)OCO2 (centres undefined) returned GLP-1R inv ag inactive, Mito fusion act inactive, GLP1R cytotox inactive, GLP1R ag inactive and BRCA1 expr act inactive.
For Cc1ccc(N=C(c2cccs2)N2CCOCC2)cc1 the results were GLP-1R inv ag inconclusive, Mito fusion act inactive, GLP1R cytotox inactive, GLP1R ag inactive and BRCA1 expr act inactive.
Oc1ccc(/C=C/c2cnccn2)cc1 was read as GLP-1R inv ag inactive, Mito fusion act inactive, GLP1R cytotox inactive, GLP1R ag inactive and BRCA1 expr act 13µM.
`COc1ccccc1N1CCN(C(c2ccccc2)c2nnnn2CCc2ccccc2)CC1` (centres undefined) gave GLP-1R inv ag 11µM, Mito fusion act inconclusive, GLP1R cytotox inactive, GLP1R ag inactive and BRCA1 expr act inactive.
Screening COc1ccc(Nc2nc(N3CCCCC3)c3ccccc3n2)cc1 returned GLP-1R inv ag 5.62µM, Mito fusion act inactive, GLP1R cytotox inconclusive, GLP1R ag inactive and BRCA1 expr act inactive.
Screening COc1cc(S(=O)(=O)N2CCN(Cc3ccc4c(c3)OCO4)CC2)c(C)cc1C returned GLP-1R inv ag inconclusive, Mito fusion act 14µM, GLP1R cytotox inactive, GLP1R ag inactive and BRCA1 expr act inactive.
Screening CCN(CC)CCCN1CC(O)=C(c2nc3ccccc3s2)C1=N returned GLP-1R inv ag 11.2µM, Mito fusion act inactive, GLP1R cytotox inactive, GLP1R ag inactive and BRCA1 expr act inactive.
For c1ccc2sc(N3CCCCC3)nc2c1 the results were GLP-1R inv ag inactive, GLP1R cytotox inactive, GLP1R ag inactive and BRCA1 expr act 4.47µM.
For COCC(C)OC(=O)/C(C#N)=C\c1coc2ccc(C)cc2c1=O (centres undefined) the results were GLP-1R inv ag inactive, Mito fusion act inactive, GLP1R cytotox inactive, GLP1R ag inactive and BRCA1 expr act inactive.
`Oc1ccc(/C=N/NC(=S)Nc2cccnc2)cc1` gave GLP-1R inv ag inactive, Mito fusion act inactive, GLP1R cytotox inactive, GLP1R ag inactive and BRCA1 expr act inconclusive.
O=C(O)c1[nH]c2ccc(Cl)cc2c1CC(=O)N1CCN(C(=O)c2ccco2)CC1 was read as GLP-1R inv ag inactive, Mito fusion act inactive, GLP1R cytotox inactive, GLP1R ag inactive and BRCA1 expr act inactive.
Screening O=C(CCN1CCN(CCO)CC1)Nc1ccc(OCc2ccccc2)cc1 returned GLP-1R inv ag inactive, Mito fusion act inactive, GLP1R cytotox inactive, GLP1R ag inactive and BRCA1 expr act inactive.
COc1ccc(-c2ccc(C(=O)Nc3cccc(C(F)(F)F)c3)c3occc23)c(C)c1 was read as GLP-1R inv ag 4.5µM, GLP1R cytotox inactive, GLP1R ag inactive and BRCA1 expr act inactive.
For CCCOc1ccc(N2C(=O)CC(N(CCc3ccc(OC)c(OC)c3)C(=S)Nc3ccccc3)C2=O)cc1 (centres undefined) the results were GLP-1R inv ag 5.6µM, Mito fusion act inactive, GLP1R cytotox inactive, GLP1R ag inactive and BRCA1 expr act inactive.
`Cc1ccc(C(=O)OCC(=O)NCc2cccc(Cl)c2)cc1S(=O)(=O)N1CCCCC1` gave GLP-1R inv ag 5µM, Mito fusion act inactive, GLP1R cytotox inactive, GLP1R ag inactive and BRCA1 expr act inactive.
`CC(=O)N(C)c1ccc(NC(=O)Nc2ccc(C)cc2)cc1` gave GLP-1R inv ag inactive, Mito fusion act inactive, GLP1R cytotox inactive, GLP1R ag inactive and BRCA1 expr act inactive.
COc1ccc(-c2cc3nc4ccccc4n3c(N)c2C#N)cc1 was read as GLP-1R inv ag inactive, Mito fusion act inactive, GLP1R cytotox inactive, GLP1R ag inactive and BRCA1 expr act 3.98µM.
Cc1cccc(NC(=S)NC2CCCC2)n1 was read as GLP-1R inv ag 4.47µM, Mito fusion act inactive, GLP1R cytotox inconclusive, GLP1R ag inactive and BRCA1 expr act inactive.
CC1=CC(C)(C)NC(=S)N1c1ccc2ccccc2c1 was read as GLP-1R inv ag inconclusive, Mito fusion act inactive, GLP1R cytotox inconclusive, GLP1R ag inactive and BRCA1 expr act inactive.
`O=C(CN1CCN(CC(=O)Nc2ccc(OCc3ccccc3)cc2)CC1)Nc1ccc(F)cc1` gave GLP-1R inv ag 8.9µM, GLP1R cytotox inactive, GLP1R ag inactive and BRCA1 expr act inactive.
